# Wnt bcat act: Wnt/beta-catenin pathway activators, primary screen, cell-based, plate reader, single point; AID 743398, 2014; Wnt/beta-catenin reporter cell assay, activator; hit rate 1.2% among 300,000; activation, % at 9.35 µM; in the data active = activation above about 30%, passing the limit was not always enough; inconclusive = no clear call, values can overlap the other calls
# AF4-AF9 inh: inhibitors of AF4 peptide binding to AF9, primary screen, biochemical, AlphaScreen, biotin-AF4 peptide, FLAG-AF9, single point. inhibition, % at 10 µM. hit rate 0.47% among 350,000;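 active = every replicate reaching a set inhibition limit, whatever the replicate mean, cut at about 25% in these data; inconclusive = mean inhibition reaches that limit but some replicates miss it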
# Target sequence (P42568 whole entry, looked up): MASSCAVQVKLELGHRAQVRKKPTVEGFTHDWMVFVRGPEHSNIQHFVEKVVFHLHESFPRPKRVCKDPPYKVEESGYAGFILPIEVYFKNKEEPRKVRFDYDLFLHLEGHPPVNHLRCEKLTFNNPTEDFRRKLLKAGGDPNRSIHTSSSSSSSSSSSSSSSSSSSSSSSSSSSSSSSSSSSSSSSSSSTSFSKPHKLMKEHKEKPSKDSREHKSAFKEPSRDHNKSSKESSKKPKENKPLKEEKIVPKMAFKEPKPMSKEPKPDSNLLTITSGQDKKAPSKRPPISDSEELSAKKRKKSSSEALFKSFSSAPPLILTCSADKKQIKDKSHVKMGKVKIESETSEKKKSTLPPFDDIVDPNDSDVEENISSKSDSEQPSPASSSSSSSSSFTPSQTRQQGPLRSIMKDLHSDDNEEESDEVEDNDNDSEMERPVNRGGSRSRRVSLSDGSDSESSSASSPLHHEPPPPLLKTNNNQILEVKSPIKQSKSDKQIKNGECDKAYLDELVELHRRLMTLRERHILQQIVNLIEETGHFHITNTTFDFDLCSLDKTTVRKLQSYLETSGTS
# MITF TRPM1 HTS: activators of MITF-driven TRPM1 promoter reporter, primary screen, cell-based, SK-MEL-5, luciferase, single point. SK-MEL-5 TRPM1-promoter luciferase, 24 h; % of positive control, neutral wells = 0. activation, % at 12.5 µM. hit rate 0.75% among 300,000;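 active = mean activation of at least 80% with every replicate also reaching 80%; inconclusive = mean reaches 80% but some replicate falls short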
# SMARCA2 act: SMARCA2 (BRM) function activators, primary screen, cell-based, luminescence, high throughput; MG213 cells, MMTV-luciferase reporter, dexamethasone, overnight; hit rate 1% among 370,000; activation, % at 9.1 µM; in the data active = activation above about 7.8%
# FGF22 binding: binders of human FGF22 protein, primary screen, FGF22 synaptogenesis inhibitor project, biophysical, thermal shift, single point; Fibroblast growth factor 22 (Homo sapiens), Q9HCT0; recombinant FGF22 thermal shift, SYPRO orange fluorescence; percent of sucrose octasulfate shift, DMSO zero; activity (Tm shift, normalised), % at 9.99 µM; hit rate 1.5% among 340,000;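 active = mean Tm shift, scaled 0 neutral to 100 positive control, at about 1.3% or above, every replicate too, limit read from the data; inconclusive = no clear call, values can overlap the other calls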
# esBAF inh: Bmi1 luciferase reporter increase in mESCs, primary screen, esBAF inhibitor project, mouse ES cells, Bmi1 luciferase knock-in, single point; 24 h; 100% = twice the neutral-well signal; reporter increase, % at 12.5 µM; hit rate 2% among 350,000; AID 602393, 2012; in the data active = activation above about 40%; inconclusive = no clear call, values can overlap the other calls;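 also: a rise in the Bmi1 reporter signal indicates esBAF inhibition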
# Numbers stand for hits; - = inactive; ? = inconclusive; . = not tested or not shown. A selection: hits, their analogues and other compounds. The true share with any hit is near 4.3%.
SMILES,Wnt bcat act,AF4-AF9 inh,MITF TRPM1 HTS,SMARCA2 act,FGF22 binding,esBAF inh
C[C@H]1CCCCO[C@H](CN(C)C(=O)Cc2ccccc2)[C@@H](C)CN([C@@H](C)CO)C(=O)c2cc(NC(=O)c3ccccc3)ccc2O1,.,-,.,.,-,-
OC[C@@H]1CN(Cc2ccccc2)C[C@H](n2cnc3c(NCc4ccc(F)cc4)ncnc32)O1,.,-,.,-,-,46
CCn1c(=O)cc(N2CCOCC2)[nH]c1=O,-,-,-,-,43,.
CO[C@H]1CN(C)C(=O)c2ccc(NC(=O)Cc3ccccc3)cc2OC[C@@H](C)N(C(=O)c2ccccc2F)C[C@H]1C,.,-,.,.,-,-
COCCCNC(=S)N1CCN(c2nc(C)nc3sc4c(c23)CCCC4)CC1,-,-,.,-,-,-
O=C(Cc1cccnc1)N[C@@H]1CC[C@@H](CCn2cc(Cc3ccccc3)nn2)O[C@@H]1CO,.,-,.,.,-,-
O=S(=O)(c1cccc2ccccc12)N1CCCCC1,-,-,-,-,-,-
C[C@H]1CN([C@@H](C)CO)C(=O)c2cc(NC(=O)Nc3cccc4ccccc34)ccc2O[C@H]1CN(C)S(=O)(=O)c1ccc(F)cc1,.,-,.,.,-,-
C[C@H]1CCCCO[C@H](CN(C)C)[C@@H](C)CN([C@@H](C)CO)C(=O)c2cc(NC(=O)NC3CCCCC3)ccc2O1,.,-,.,.,-,-
CCOC(=O)CN1C(=O)S/C(=C\c2ccc(-c3ccc(C(=O)O)c(Cl)c3)o2)C1=O,-,-,-,-,-,-
Cc1nn(Cc2c(F)c(F)c(F)c(F)c2F)c(C)c1NC(=O)c1ccc(COc2ccccc2Cl)cc1,.,.,-,-,.,-
O=C(Nc1c2c(nc3ccccc13)CCCC2)c1ccccc1Cl,-,-,-,-,44.0,.
C[C@@H](CO)NC(=O)c1ccc2c3n(nc2c1)-c1ccc(Cl)cc1CO3,46.5,.,101.9,-,.,81.4
CC(=O)NNc1nc(-c2ccc(NC(C)=O)cc2)cs1,-,-,-,-,-,.
O=C(CSc1nnc(Nc2ccccc2F)s1)Nc1cccc(S(=O)(=O)N2CCCCC2)c1,-,.,-,-,.,42.9
Cc1nnsc1C(=O)Nc1cccc(Cl)c1,-,-,-,-,-,-
CC(Nc1ccc(S(=O)(=O)N2CCN(C)CC2)cc1[N+](=O)[O-])c1ccccc1 (stereo not drawn),-,-,-,-,-,.
C[C@@H]1CN([C@H](C)CO)C(=O)c2cccc(NC(=O)Nc3ccc4c(c3)OCO4)c2O[C@H]1CN(C)S(=O)(=O)c1cccs1,.,-,.,.,-,47.4
CNc1nc(-c2ccc3c(c2)CCN3C(=O)c2cccc(F)c2)cs1,-,-,-,-,-,.
COCCN(Cc1cc2cc(C)ccc2n2nnnc12)C(=S)Nc1ccc(C)cc1,-,-,-,-,-,.
FC(F)(F)c1cnc(-c2cnc(-c3cccnc3)nc2)c(Cl)c1,?,-,106,-,-,.
O=C(CSc1nnc(-c2cccc(Br)c2)o1)N1CCNC1=O,-,-,87.7,-,-,61.6
CC(=O)Nc1ccc(-c2csc(Nc3cccc(C)n3)n2)cc1,48,-,87,-,-,.
CCN(CC)c1ccc(N=Cc2ccccc2[N+](=O)[O-])cc1,-,-,-,-,-,.
CCCNC(=O)N1CC2(CCN(C(=O)C3CCCC3)CC2)c2c([nH]c3cc(OC)ccc23)[C@@H]1CO,.,-,.,.,-,.
SMILES,Wnt bcat act,AF4-AF9 inh,MITF TRPM1 HTS,SMARCA2 act,FGF22 binding,esBAF inh
N#CC(c1ccccn1)c1ncc(C(F)(F)F)cc1Cl (stereo not drawn),-,-,-,-,43.4,-
COc1ccccc1-c1ccc(Nc2cccc(C(C)=O)c2)nn1,-,-,-,-,-,50.7
C[C@@H]1CN([C@H](C)CO)C(=O)c2cc(C#Cc3ccncc3)cnc2O[C@@H]1CN(C)C(=O)c1ccccc1F,.,-,.,.,-,-
O=C(C[C@@H]1CC[C@@H]2[C@H](COC[C@H](O)CN2Cc2ccc(C(F)(F)F)cc2)O1)N1CCc2ccccc2C1,.,-,.,.,-,-
Cc1cc(C)nc(NS(=O)(=O)c2ccc(NC(=O)c3ccc4c(c3)OCCO4)cc2)n1,-,-,-,-,43,.
CCCC#Cc1cnc2c(c1)C(=O)N([C@@H](C)CO)C[C@H](C)[C@@H](CN(C)Cc1ccccc1F)O2,.,.,.,.,.,-
C[C@@H]1CN([C@@H](C)CO)C(=O)c2cc(N(C)C)ccc2O[C@@H]1CN(C)Cc1ccc(Cl)c(Cl)c1,.,32.9,.,.,-,-
CC(C)(C)c1ccc(C(=O)NC(=S)Nc2sc3c(c2C#N)CCC3)cc1,-,.,-,-,.,.
CN(C)c1ccc(NC(=O)CN2CCC(NC(=O)C3CCCCC3)CC2)cc1,-,50.8,-,-,-,-
CCc1nnc(NC(=S)Nc2ccccc2)s1,-,-,-,7.8,-,.
CC1(C)C[C@@H]2C[C@@](C)(CN2C(=O)c2ccccc2)C1,-,-,.,-,-,.
O=C(CN1CCc2ccccc2C1)Nc1ccc(F)cc1,-,-,-,-,-,-
C[C@H](CO)N1C[C@H](C)[C@@H](CN(C)CC2CCCCC2)Oc2ccc(NC(=O)C3CCCCC3)cc2CC1=O,.,-,.,.,-,-
CC(C)NC(=O)N(C)C[C@@H]1OCCCC[C@@H](C)Oc2ccc(NC(=O)Nc3ccc4c(c3)OCO4)cc2C(=O)N([C@@H](C)CO)C[C@H]1C,.,-,.,.,-,-
COCCCNc1ccn2nc(-c3cccc(OCc4ccccc4)c3)cc2n1,-,-,.,-,-,-
CN(/N=C/c1ccncc1)c1cnc2ccccc2n1,37,-,-,-,-,.
Cn1c(Cl)c(/C=N/OC(=O)C(C)(C)C)c2ccccc21,-,-,-,-,-,.
Cc1cc2ncc(-c3ccc(Cl)cc3)cn2n1,-,-,90.8,-,-,?
COC(=O)c1ccc(CSc2nc3ccccc3o2)cc1,.,.,-,-,.,-
COCC(=O)N(C)C[C@H]1Oc2ncc(C#Cc3ccc(F)cc3)cc2C(=O)N([C@@H](C)CO)C[C@@H]1C,.,-,.,.,-,-
COc1cc(NC(=S)N2CCN(CCO)CC2)c(OC)cc1Cl,-,-,-,-,.,-
Cc1ccccc1CSCC(=O)NCCSc1ccccn1,-,-,-,-,44,.
COc1ccc(S(=O)(=O)N(C)C[C@H]2OCCCC[C@H](C)Oc3ccc(NS(=O)(=O)c4cn(C)cn4)cc3C(=O)N([C@@H](C)CO)C[C@@H]2C)cc1,.,-,.,.,-,-
CN(C)c1cccc(C(=O)n2cc(C(=O)c3cc(F)ccc3O)cn2)c1,.,.,-,7.8,.,52
COCC(=O)Nc1ccc2c(c1)C(=O)N(C)[C@H]1CC[C@@H](CC(=O)Nc3ccccc3)O[C@@H]1CO2,.,-,.,.,-,-
